# KB-V1 cytotox = KB-V1 MDR subline cytotoxicity | Potency, µM (titrated, usually from 46.1 µM), hits mostly cytotoxic | 400,000 compounds, 3.4% hits | KB-V1 MDR cells viability, CellTiter-Glo, 72 h; note: nearly all actives have a fitted effect of over 60% in size
#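 Cytotoxicity toward P-gp-expressing KB-V1 cells was determined as loss of CellTiter-Glo luminescence after 72 h at 37 degrees C. Compounds were tested in quantitative HTS format across a concentration range, with curves fitted to normalized data.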
# HT1080 IDH1KD tx = kills HT-1080 cells with IDH1 knockdown; 360,000 compounds, 2% hits; AID 686971; HT-1080 IDH1 knockdown viability, ATP luminescence, 48 h; Potency, µM (top dose mostly 46.1 µM), for the others: at the top dose activity, negative = toxicity, hits mostly cytotoxic;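 note: 0% = DMSO wells and -100% = cell-free medium wells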
#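 Knockdown cells (IDH1KD HT-1080) received compounds 2 h after plating at 750 cells/well and were kept 48 h at 37 °C in 5% FBS RPMI. A CellTiter-Glo luminescence read gave % activity for curve fitting.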
# HT1080NT lethal = kills 2HG-producing HT-1080-NT fibrosarcoma cells | HT-1080-NT fibrosarcoma viability, CellTiter-Glo ATP luminescence, 48 h | Potency, µM (series often up to 46.1 µM), inactives show at the highest dose activity, negative = less viability, actives largely listed as cytotoxic | 360,000 compounds, 1.6% hits | AID 686970;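 note: NT is the 2HG producing partner of a matched IDH1 knockdown line; 0% = DMSO-treated cells and -100% = media-only wells without cells; nearly all actives have a fitted effect of over 55% in size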
#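 Viability of the 2HG-overproducing fibrosarcoma line after 48 hours of compound exposure at 37 degrees C was determined by luminescence with CellTiter-Glo, and concentration-effect curves were then fitted and categorized.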
# KB-3-1 tox = kills parental KB-3-1 adenocarcinoma cells. 400,000 compounds, 1.4% hits. Potency, µM (series often up to 46.1 µM), most hits filed as cytotoxic. KB-3-1 viability, CellTiter-Glo ATP luminescence, 72 h; note: nearly all actives have a fitted effect of over 60% in size
#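 Cytotoxicity measured as CellTiter-Glo luminescence after 72 h at 37 C. Compound titrations were pinned onto drug-naive KB-3-1 parental adenocarcinoma cells grown in DMEM with 10% FBS, and normalized data fitted to concentration-response curves.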
# The depositor's hits bear a star; i = inactive; ? = inconclusive; · = no result shown; ! = not active in a repeat; [ ] = remark or other dose. The list is not random: actives were taken first. Their share in the collection is about 5.7%. Calls come from the whole dose curve; as a rule, active = well fitted curve in the direction sought with a large enough effect; inconclusive = small, poorly fitted or top-dose-only effect, or another doubt; inactive = no such curve, though single readings can be large; an effect the other way counts as inactive or inconclusive. Unless noted, % is set by controls: 0 for no effect and ±100 for the full control effect; potency is the fitted concentration of half-maximal effect.
SMILES,KB-V1 cytotox,HT1080 IDH1KD tx,HT1080NT lethal,KB-3-1 tox
CCC(C)NC(=O)CSC1=Nc2ccccc2C2=NC(c3ccccc3)C(=O)N12 (stereo not drawn),16µM*,6%,1%,i
COc1ccccc1CC(=O)NO,·,16%,6%,·
O=[N+]([O-])c1ccc2[nH]c3c(c2c1)CCCC3,?,-16%,0%,i
Cc1ccc(C(=O)NC(=S)Nc2ccc(N3CCOCC3)cc2)cc1C,?,1%,1%,i
C#CCN(C[C@@H]1[C@@H](OC(=O)NCc2ccco2)[C@@H](OC(=O)NCc2ccco2)Cn2c(=O)ccc(=O)n21)S(=O)(=O)c1ccc(C)cc1,i,?,15µM*,16µM*
COc1ccc(C(C(=O)NC(C)(C)C)n2c(-c3ccc(=O)[nH]c3)nc3ccccc32)cc1 (stereo not drawn),i,8.2µM*,13µM*,?
Cc1nn(S(=O)(=O)c2ccc(C(C)C)cc2)c(C)c1S(=O)(=O)N1CCCCC1,i,·,·,i
COc1ccccc1NC(=O)Nc1nc(C(N)C2CCCCC2)cs1 (stereo not drawn),i,?,16µM*,i
CCc1ccccc1NC(=S)NCC1CCN(c2ccc(OC)cc2)C1 (stereo not drawn),21µM*,2%,?,?
C=CCN=c1scc(-c2ccccc2)n1/N=C/c1ccccn1,7.3µM*!,18µM*,18µM*,1.5µM*!
CCn1c(O)c(N=NC(=O)c2cccs2)c2ccccc21,9.2µM*,10%,14%,?
Cc1ccc(-c2c3c(=O)n(C)c(=O)n(C)c3c3c(C(F)(F)F)nc4ccccc4n23)cc1,i,·,·,i
O=C(CN1CC[n+]2c(-c3cccs3)csc21)c1ccc(Br)cc1,?,-2%,-6%,?
C=CCNC(=O)/C(C#N)=C\c1cc(Cl)c(O)c(OCC)c1,i,8%,-8%,i
C1=C(CCNc2ncnc3c2[nH]c2ccccc23)CCCC1,?,26µM*,26µM*,5.2µM*
CC1(C)c2ccccc2C(=O)c2ccccc21,i,2%,8%,i
CC(=NO)C1CCC2C3CCC4CC(=NO)CCC4(C)C3C(C)(O)CC12C (stereo not drawn),12µM*,16%,9%,i
O=C(O)c1ccccc1SC1=NS(=O)(=O)c2ccccc21,?,·,·,i
C=CCSc1nnc(CSc2nc3sc4c(c3c(=O)[nH]2)CCCC4)n1-c1ccccc1,21µM*,?,-16%,i
COc1ccc(Cc2noc(-c3ccc(OC)c(OC)c3)n2)cc1OC,12µM*,-23%,-22%,i
COC(=O)C1CCN(C(=O)c2oc3c(Cl)cc(C)cc3c2C)CC1,i,1%,17%,i
COc1ccccc1NC(=O)N1CCN(c2cccc(C(F)(F)F)c2)CC1,?,0%,11%,i
Cc1ccc(-c2nn(-c3ccccc3)cc2CO)cc1,i,-14%,-8%,i
CC(C)CNS(=O)(=O)c1ccc(S(=O)(=O)N2CCC3(CC2)OCCO3)cc1,15µM*,0%,-4%,i
CCOC(=O)N1CCN(C(=O)C(=O)c2cn(CC(=O)N3CCCCCC3)c3ccccc23)CC1,i,0%,-4%,i
SMILES,KB-V1 cytotox,HT1080 IDH1KD tx,HT1080NT lethal,KB-3-1 tox
CCOC(=O)c1cccc(NC(=O)c2ccc3c(c2)OCO3)c1,?,-12%,1%,?
O=[N+]([O-])c1ccc(CS(=O)c2ccccc2)cc1 (stereo not drawn),?,10%,1%,i
Cc1ccc(NC(=O)c2cnc3sc(N4CCOCC4)nn3c2=O)cc1N(C)C,i,·,·,i
Cc1ccc(NNC(=O)c2ccno2)cc1C,i,?,?,16µM*
CCN1C(=O)c2ccccc2S(=O)c2ccc(C(=O)N3CCN(c4cc(Cl)ccc4C)CC3)cc21 (stereo not drawn),i,·,·,?
C(=N\N1CCN(C2c3ccccc3-c3ccccc32)CC1)/c1ccncc1,i,-1%,0%,i
COC(=O)[C@]12CCCCC=C1N(Cc1ccc(Cl)cc1Cl)C(=O)[C@H](CC(=O)NCc1ccccc1)C2,i,-30%,-28%,?
Cc1c(Cl)cccc1NC(=O)Cn1c(=O)cc(C)c2c(C)nn(-c3cccc(F)c3)c21,i,·,·,i
CS(=O)(=O)c1cccc(C(=O)Nc2cccc(S(=O)(=O)N3CCCC3)c2)c1,i,-15%,-20%,i
CNc1ccc(/C=C2\COc3ccccc3C2=O)cc1[N+](=O)[O-],?,15%,10%,i
Cc1onc(-c2ccccc2Cl)c1C(=O)N1CCC(Cc2ccccc2)CC1,i,18µM*,-11%,?
Fc1ccccc1CNc1ncnc2sccc12,i,?,-4%,i
COc1ccc(Cl)cc1NC(=O)CN(C)CC(=O)Nc1cc(OC)c(OC)c(OC)c1,i,8.2µM*,12µM*,4.6µM*
O=C(Oc1cccc2cccnc12)c1cccs1,12µM*,6.5µM*,15µM*,?
COc1ccccc1C(=O)n1nc(-c2ccccc2)nc1NCc1ccc(Cl)cc1,15µM*,·,·,?
CC(=O)Nc1ccc(C(=O)N/N=C/c2ccccc2OC(=O)c2ccc(Cl)cc2)cc1,i,23µM*,?,?
CC(=O)Nc1nonc1-c1nnc(SCc2ccccc2F)n1C,i,·,·,i
CC(C)(C)CC(C)(C)NCC(O)COc1ccc2c(c1)CCC2 (stereo not drawn),?,?,21µM*,21µM*
CCc1ccccc1NS(=O)(=O)c1ccc2c(c1)CC(=O)N2,i,·,·,i
COC1C=CC=C(C)C(=O)NC2=CC(=O)C(N)=C(CC(C)CC(OC)C(O)C(C)C=C(C)C1OC(N)=O)C2=O (stereo not drawn),i,0.041µM*,?,i
O=S(=O)(c1cccs1)N1CCN(Cc2nc3ccccc3s2)CC1,23µM*,-9%,-9%,i
O=c1c2ccccc2nc(-c2ccoc2)n1CCc1ccccc1,12µM*,-1%[9.24 µM],-25%,?
CC1=C(C(=O)NC2CCCc3c2cnn3-c2cccc(C)c2C)OCCO1 (stereo not drawn),?,?,-12%,?
COc1ccccc1-c1cc(C(=O)NCCc2ccccc2)no1,12µM*!,?,-23%,?
O=S(=O)(NC1CC1)c1ccc(S(=O)(=O)N2CCC3(CC2)OCCO3)cc1,?,10%,1%,i
COc1ccc(-c2nn3c(-c4cc(C)[nH]n4)nnc3s2)cc1,i,·,·,i
Cc1nc(NCCN2CCOCC2)c2nnn(Cc3ccccc3Cl)c2n1,6.5µM*,-1%,13%,i
CC(C)c1ccc(NC(=O)C2Cc3c(-c4ccc5c(c4)OCO5)ccnc3O2)cc1 (stereo not drawn),i,?,?,i
O=C(CN1CC[n+]2c(-c3ccccc3)csc21)c1ccc(Br)cc1,?,0%,21µM*,i
CC1(C)CCC(c2ccc(Cl)cc2)=C(CN2CCN(c3ccc(C(=O)NS(=O)(=O)c4ccc(N[C@H](CCN5CCOCC5)CSc5ccccc5)c(S(=O)(=O)C(F)(F)F)c4)cc3)CC2)C1,i,·,·,i
